HT1080NT lethal: qHTS for induction of synthetic lethality in tumor cells producing 2HG: qHTS for the HT-1080-NT fibrosarcoma cell line | HT-1080-NT fibrosarcoma viability, CellTiter-Glo ATP luminescence, 48 h | Potency, µM (titrated, usually from 46.1 µM), most hits filed as cytotoxic | 360,000 compounds, 1.6% hits | AID 686970, 2013;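 further: NT is the 2HG producing partner of a matched IDH1 knockdown line; nearly all actives have a fitted effect of over 55% in size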
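Fibrosarcoma NT cells, 750 per well in 5% FBS RPMI, were exposed to compound for 48 hours. Viability: CellTiter-Glo luminescence.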
DT40 TDP1 CPT: qHTS for Inhibitors of human tyrosyl-DNA phosphodiesterase 1 (TDP1): qHTS in cells in presence of CPT. chicken DT40 Tdp1-/-;hTDP1 cells + 20 nM CPT, ATP luminescence, 48 h. Potency, µM (series often up to 46.2 µM), hits mostly inhibitors. 420,000 compounds, 12% hits. AID 686979, 2013; further: nearly all actives have a fitted effect of over 55% in size
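Cell growth measured by CellTiter-Glo luminescence after a minimum 48 h, 37 C compound exposure with 20 nM CPT in Tdp1-knockout DT40 cells stably expressing hTDP1, seeded 400/well; qHTS titration format.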
HT1080 IDH1KD tx: qHTS for induction of synthetic lethality in tumor cells producing 2HG: qHTS for the HT-1080-IDH1KD cell line; 360,000 compounds, 2% hits; HT-1080 IDH1 knockdown viability, ATP luminescence, 48 h; Potency, µM (titrated, usually from 46.1 µM), most hits filed as cytotoxic; AID 686971, 2013
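After a 2 h attachment period, IDH1KD HT-1080 cells took pin-transferred compound for 48 h at 37 °C; ATP-based luminescence after 10 min room-temperature reagent incubation reported viability.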
IL1B secr inh: qHTS for Inhibitors of Inflammasome Signaling: IL-1-beta AlphaLISA Primary Screen; THP-1 LPS/ATP IL-1B secretion, AlphaLISA, 16 h; hits give low values; activity change, % at 57.5 µM; 360,000 compounds, 4.7% hits; in the data active means activity change below about -50%; inconclusive means mostly about -30% to -49%
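THP-1 cells pretreated 1 hr with compounds (up to 57.5 uM final), then stimulated with LPS (250 ng/mL final) plus ATP (1.25 mM final); secreted IL-1B measured by AlphaLISA after 16 hr, decreased signal indicating inhibition.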
TDP1 cell noCPT: qHTS for Inhibitors of human tyrosyl-DNA phosphodiesterase 1 (TDP1): qHTS in cells in absence of CPT | DT40 Tdp1-/- hTDP1 cells, no CPT, ATP luminescence, 48 h | Potency, µM (series often up to 46.2 µM), hits mostly inhibitors | 420,000 compounds, 15% hits | AID 686978, 2013; further: nearly all actives have a fitted effect of over 55% in size
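A cellular qHTS used chicken DT40 cells lacking endogenous Tdp1 but carrying stably transfected human TDP1. Compounds were applied without camptothecin, and cell growth kinetics were judged by ATP-dependent luminescence after ≥48 hr.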
A number is an active result; – = inactive; ? = inconclusive; · = no result given; [ ] = remark or other dose. An excerpt weighted towards active compounds, which were near 19% of everything screened. Unless noted, the call rests on the fitted dose curve; in most records, active means well fitted curve in the direction sought with a large enough effect; inconclusive means small, poorly fitted or top-dose-only effect, or another doubt; inactive means no such curve, though single readings can be large; an effect the other way counts as inactive or inconclusive.

SMILES | HT1080NT lethal | DT40 TDP1 CPT | HT1080 IDH1KD tx | IL1B secr inh | TDP1 cell noCPT
O=c1c(-c2nnc(SCc3ccc(Cl)c(Cl)c3)o2)cccn1Cc1ccccc1 | – | ? | – | – | 20.6µM
CCOc1cc(N2CCOCC2)c(OCC)cc1NC(=O)c1ccc(OCc2c(C)noc2C)c(OC)c1 | – | 15µM | – | – | 10µM
Cc1cccc(N2CCN(c3ncnc4onc(C)c34)CC2C)c1 (stereo not drawn) | · | 4.6µM | · | · | 2.3µM
O=c1cnc2cnc(N3CCNCC3)nc2n1Cc1cccs1 | · | – | · | · | –
Cc1cccc2cc(C#N)c(NCCCNS(=O)(=O)c3ccc(Cl)cc3)nc12 | ? | 18µM | ? | – | ?
Cc1onc(-c2ccccc2)c1C(=O)Nc1ccccc1NC(=O)c1c(-c2ccccc2)noc1C | – | 15µM | – | – | 18µM
C#Cc1ccc(NC(=O)C2(C)CCN2C(=O)Cc2ccc(C(C)(C)C)cc2)cc1 (stereo not drawn) | ? | 21µM | 10µM | – | ?
O=C(CSc1nc2ccccc2[nH]1)NCCN1CCCCC1 | – | – | – | – | –
COCCCn1c(=O)c2ccccc2n2c(=S)[nH]nc12 | – | – | – | – | –
O=C(Nc1ccc(F)c(Cl)c1)Nc1c[nH]c(=O)[nH]c1=O | · | – | · | · | –
CCOC(=O)[C@@H]1[C@H]2COc3ccccc3[C@H]2N2C(=O)N(c3ccc(C(F)(F)F)cc3)C(=O)[C@]12C | – | 18µM | – | – | 15µM
CCNC(=O)CSc1nnc(-c2ccccc2Br)n1-c1cccc(C(F)(F)F)c1 | – | ? | – | – | ?
CCc1cccc(CC)c1NC(=O)CN1C(=O)C(=O)c2ccccc21 | · | 5.17µM | · | · | 3.26µM
CC(=O)Nc1ccccc1OC(C)C(=O)N1CC(C)CC(C)C1 (stereo not drawn) | – | ? | – | – | 21µM
COc1ccc(C2OCC(C)([N+](=O)[O-])CO2)cc1 (stereo not drawn) | – | – | – | – | –
O=C(c1ccc(F)cc1)C(CCCCCC(CN1CCOCC1)C(=O)c1ccc(F)cc1)CN1CCOCC1 (stereo not drawn) | ? | ? | ? | ? | 18.4µM
O=C(Nc1cccc(Cl)c1)Nc1cccc(Cl)c1 | ? | 14.6µM | – | – | 11.6µM
Cc1cccc(Cn2cnc3c(nnn3Cc3ccc(F)cc3)c2=O)c1 | – | ? | – | – | ?
Nc1nc(CSc2ccc(Cl)cc2)nc(N2CCCCC2)n1 | – | – | – | -59 | –
C=C(C)CN=CC1(C)CCC(C)=CO1 (stereo not drawn) | – | 16µM | – | – | 18µM
O=c1cc(-c2ccccc2)nc(Cc2c(Cl)cccc2Cl)[nH]1 | – | – | – | – | –
CCC(C)(C)n1nnnc1C(c1cccs1)N1CCCCC1 (stereo not drawn) | – | ? | – | – | 18µM
CC(C)N(Cc1ccccc1)S(=O)(=O)c1cccs1 | – | – | – | – | 26µM
CCc1ccc(NC(=O)C2=CC(c3cccs3)=NS(=O)(=O)N2C)cc1 | – | ? | – | – | 16µM
CN(C)S(=O)(=O)c1cccc(NC(=O)c2cccc(NS(=O)(=O)c3ccccc3)c2)c1 | ? | 20.6µM | ? | -60.5 | ?
SMILES | HT1080NT lethal | DT40 TDP1 CPT | HT1080 IDH1KD tx | IL1B secr inh | TDP1 cell noCPT
CCCN(C1CCS(=O)(=O)C1)S(=O)(=O)c1ccc(F)cc1 (stereo not drawn) | – | – | – | – | –
CCN(CC)CCNCC(=O)N1c2ccccc2CCc2ccc(NC(=O)OC)cc21 | – | – | – | – | –
Cc1nn(C(=O)c2ccc(Cl)cc2)c(C)c1S(=O)(=O)N1CCOCC1 | · | – | · | · | –
COc1ccc(-n2nnnc2C2CCN(S(=O)(=O)c3ccc(C)cc3)CC2)cc1 | · | 13µM | · | · | –
Cn1c(=O)c(Nc2ccc(Cl)cc2)c2c3c(cccc31)C(=O)c1ccccc1-2 | – | ? | – | – | 18.4µM
O=C(Nc1ccc(Cl)cc1)N1N=CCC1c1ccccc1 (stereo not drawn) | – | – | – | · | –
CC(C)OC(=O)c1cc(C(=O)OC(C)C)cc([N+](=O)[O-])c1 | · | – | · | · | –
O=C(Cn1cnc2c(nnn2Cc2ccc(F)cc2)c1=O)OCc1ccccc1 | – | ? | – | – | –
CC(=O)c1ccc(N2CCN(C(=O)CCS(=O)(=O)c3ccc4c(c3)NC(=O)CS4)CC2)cc1 | – | 18µM | – | – | ?
CN(C)c1ccc(/C=C/c2ccnc3c(N)cccc23)cc1 | · | 2µM | · | · | 1.41µM
Cc1ccc(-c2cc(=O)c3ccccc3[nH]2)cc1 | ? | 16.4µM | ? | – | 9.2µM
Cc1ccc(NS(=O)(=O)c2ccc(C(=O)NNC(=O)c3ccccc3O)cc2)cc1 | – | ? | ? | – | 23µM
O=C(NC1CCCCC1)c1cc2nc3c(c(C(F)(F)F)n2n1)CCCC3 | – | ? | – | – | 21µM
COc1cc(NC(=O)COn2nnc3ccc(S(C)(=O)=O)cc32)cc(OC)c1 | – | – | – | – | –
CC(C)c1nnc2n1N=C(c1ccc(Cl)cc1)CS2 | – | – | – | – | –
CCC1=NN2C(=N)/C(=C\c3cccn3-c3ccc(C)cc3C)C(=O)N=C2S1 | – | – | – | – | –
O=C(c1ccc(F)cc1)C1CCN(C(=S)NCC2CCCO2)CC1 (stereo not drawn) | – | – | – | – | –
COc1ccc(NC(=O)c2cnn(-c3ccc(F)cc3F)c2C2CCN(C(=O)OC(C)(C)C)CC2)cc1Cl | · | ? | · | · | 18µM
Cc1ccccc1CN1CCC(Oc2ccc(C(=O)N3CCCC3)cc2)CC1 | – | – | – | – | –
COc1ccc(CN2CCOc3ccc(CN4CCN(CCO)CC4)cc3C2)c2ccccc12 | · | –[9.04 µM] | · | · | ?
CC(=O)OC1CC[C@]2(C)C(CC(OC(C)=O)[C@@]3(C)C4=CC(=O)OC(c5ccoc5)[C@]4(C)CCC23)C1(C)C (stereo partly drawn) | · | ? | · | · | 21µM
CC(CC(=O)NC1CCCCC1)S(=O)(=O)c1ccc2c(c1)NC(=O)CO2 (stereo not drawn) | – | – | – | – | –
Cn1ncc(Cl)c1C(=O)NCc1cc(C(C)(C)C)n[nH]1 | – | ? | ? | – | 18.4µM
O=C(CSc1cccc[n+]1[O-])Nc1c(Br)cc([N+](=O)[O-])cc1Br | – | – | – | – | –
Cc1nn(-c2ccc(Cl)cn2)c2c1C(=O)CC(C)(C)C2Br (stereo not drawn) | – | ? | – | – | ?
COc1cc(C2C(C#N)=C(N)N(N(C)C)C3=C2C(=O)CCC3)cc(OC)c1OC (stereo not drawn) | – | – | – | – | –
